Assay results: ChEMBL document CHEMBL3988442, “University of Dundee, Small-Polar-MMV Screening Library” (2021)
For some assays here: Results with a measured potency or affinity are listed apart.

Legend:
Parameters in all cases: scale not given: direction of the effect not stated beside the values
[1] = biological target: Protein translocase subunit SecA (Escherichia coli (strain K12)) (UniProt P10408); experiment: Assay to Identify E. coli SecA ATPase Inhibitors; type: functional; settings: 30 µM
[2] = biological target: T1, Ubiquitin-activating enzyme e1, putative (Leishmania donovani (strain BPK282A1)) (UniProt E9BSI1); experiment: Leishmania donovani Ubiquitin Activating Enzyme (LdE1); type: functional; settings: 30 µM
T1 sequence (whole entry): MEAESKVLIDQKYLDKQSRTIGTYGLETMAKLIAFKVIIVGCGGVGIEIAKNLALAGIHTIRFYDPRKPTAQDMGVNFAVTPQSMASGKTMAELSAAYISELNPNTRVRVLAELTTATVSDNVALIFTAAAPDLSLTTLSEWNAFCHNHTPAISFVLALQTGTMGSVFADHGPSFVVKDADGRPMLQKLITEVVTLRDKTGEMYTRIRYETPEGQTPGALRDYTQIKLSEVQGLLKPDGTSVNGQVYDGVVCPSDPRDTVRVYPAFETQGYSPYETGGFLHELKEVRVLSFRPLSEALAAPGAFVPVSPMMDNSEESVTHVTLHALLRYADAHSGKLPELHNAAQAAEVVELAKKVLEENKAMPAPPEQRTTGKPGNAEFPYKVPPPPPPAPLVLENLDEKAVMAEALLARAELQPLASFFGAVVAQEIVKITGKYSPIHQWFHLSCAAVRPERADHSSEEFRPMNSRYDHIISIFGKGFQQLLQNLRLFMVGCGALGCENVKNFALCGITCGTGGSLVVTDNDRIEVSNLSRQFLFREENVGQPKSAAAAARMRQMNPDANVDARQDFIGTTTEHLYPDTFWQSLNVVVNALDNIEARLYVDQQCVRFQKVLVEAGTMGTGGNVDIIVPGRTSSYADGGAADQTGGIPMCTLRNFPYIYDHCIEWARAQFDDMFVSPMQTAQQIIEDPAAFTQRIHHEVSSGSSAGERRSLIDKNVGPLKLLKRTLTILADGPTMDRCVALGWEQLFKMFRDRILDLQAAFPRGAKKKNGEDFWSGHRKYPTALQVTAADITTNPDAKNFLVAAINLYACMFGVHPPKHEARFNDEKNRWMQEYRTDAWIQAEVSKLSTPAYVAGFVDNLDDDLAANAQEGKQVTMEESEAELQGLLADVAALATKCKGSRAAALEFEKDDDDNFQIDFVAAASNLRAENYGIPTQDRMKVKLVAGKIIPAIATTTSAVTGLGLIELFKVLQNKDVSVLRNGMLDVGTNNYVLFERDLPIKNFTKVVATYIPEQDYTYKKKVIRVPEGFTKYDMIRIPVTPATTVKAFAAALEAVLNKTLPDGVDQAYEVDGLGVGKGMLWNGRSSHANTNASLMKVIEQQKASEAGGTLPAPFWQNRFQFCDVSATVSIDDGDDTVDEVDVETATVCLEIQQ

[3] = biological target: AMP-activated protein kinase, AMPK (Homo sapiens) (UniProt P54646+O43741+P54619+Q9UGJ0+Q9Y478+Q13131+Q9UGI9); experiment: AMP-dependent Kinase enzyme assay. An in vitro enzyme assay that detects ADP turnover that is directly proportional to AMPK activity. This uses naive AMPK that is activated during the assay with MK-8722; type: functional; settings: 30 µM
[4] = biological target: Sialic acid-binding Ig-like lectin 9 (Homo sapiens) (UniProt Q9Y336); experiment: Hs-Siglec9 ALPHAscreen SOP 20170721; settings: 10 µM
[5] = tested on: Trypanosoma cruzi; experiment: Trypanosoma cruzi phosphomannomutase and mannose-1-phosphate guanylyltransferase assay; type: functional; settings: 10 µM
[6] = biological target: T2, Arginase-2, mitochondrial (Homo sapiens) (UniProt P78540); experiment: in vitro enzyme assay to detect the production of urea directly proportional to the activity of Arginase II; type: functional; settings: 33.3 µM; note: in the data most compounds retested in dose-response had high values
T2 sequence (whole entry): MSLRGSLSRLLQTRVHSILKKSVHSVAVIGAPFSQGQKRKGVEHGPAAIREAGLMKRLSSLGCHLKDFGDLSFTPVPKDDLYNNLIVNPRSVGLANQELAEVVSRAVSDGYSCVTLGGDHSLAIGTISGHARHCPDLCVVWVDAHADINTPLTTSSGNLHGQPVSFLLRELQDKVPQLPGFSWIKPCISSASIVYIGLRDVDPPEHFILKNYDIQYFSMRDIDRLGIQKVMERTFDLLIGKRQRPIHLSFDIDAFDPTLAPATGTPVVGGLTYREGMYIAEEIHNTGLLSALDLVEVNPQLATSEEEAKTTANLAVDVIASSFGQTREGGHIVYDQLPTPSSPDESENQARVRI

[7] = biological target: T3, Proteasome subunit beta (Trypanosoma cruzi) (UniProt O96673); experiment: Trypanosoma cruzi proteasome chymotrypsin-like activity (TcProtChymo) assay.; note: in the data most compounds retested in dose-response had high values; type: functional; settings: 9.37 µM
T3 sequence (whole entry): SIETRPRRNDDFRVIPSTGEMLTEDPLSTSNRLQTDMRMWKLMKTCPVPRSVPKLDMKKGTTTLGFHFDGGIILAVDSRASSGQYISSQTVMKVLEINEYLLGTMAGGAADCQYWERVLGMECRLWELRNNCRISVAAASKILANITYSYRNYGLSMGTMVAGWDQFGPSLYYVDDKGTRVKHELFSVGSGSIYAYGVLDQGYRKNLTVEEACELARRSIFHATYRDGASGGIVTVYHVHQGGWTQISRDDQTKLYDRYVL

[8] = species: Homo sapiens; experiment: To identify inhibition of the IFN signalling (Jak-Stat) pathway via expression of an eGFP reporter gene under the control of an IFN-stimulated response element (ISRE) containing MxA promoter.; type: functional; settings: 30 µM
[9] = biological target: T4, Tyrosyl-tRNA synthetase, putative (Trypanosoma cruzi (strain CL Brener)) (UniProt Q4DSP6); experiment: Trypanosoma cruzi tyrosyl tRNA synthetase (TcYRS) _High Tyrosine SOP; type: functional; settings: 30 µM; note: in the data most compounds retested in dose-response had high values
T4 sequence (whole entry): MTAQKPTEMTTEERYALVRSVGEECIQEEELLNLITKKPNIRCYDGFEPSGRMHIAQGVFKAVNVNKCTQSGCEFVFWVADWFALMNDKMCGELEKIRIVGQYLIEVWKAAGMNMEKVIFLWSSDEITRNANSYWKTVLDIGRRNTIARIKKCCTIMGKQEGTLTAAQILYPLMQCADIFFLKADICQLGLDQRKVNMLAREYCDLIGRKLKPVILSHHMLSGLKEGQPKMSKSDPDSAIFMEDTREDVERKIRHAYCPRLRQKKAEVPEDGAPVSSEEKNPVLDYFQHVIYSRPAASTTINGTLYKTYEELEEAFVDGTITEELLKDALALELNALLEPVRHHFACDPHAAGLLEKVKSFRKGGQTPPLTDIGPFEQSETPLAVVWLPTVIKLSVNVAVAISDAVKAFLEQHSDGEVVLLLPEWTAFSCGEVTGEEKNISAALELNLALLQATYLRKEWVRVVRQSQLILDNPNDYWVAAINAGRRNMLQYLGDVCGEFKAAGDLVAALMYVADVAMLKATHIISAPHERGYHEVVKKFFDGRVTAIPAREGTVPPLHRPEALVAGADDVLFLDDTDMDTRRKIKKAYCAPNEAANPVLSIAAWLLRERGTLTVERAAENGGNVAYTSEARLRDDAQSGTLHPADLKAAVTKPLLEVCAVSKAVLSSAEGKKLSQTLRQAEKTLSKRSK

[10] = biological target: T4, Tyrosyl-tRNA synthetase, putative (Trypanosoma cruzi (strain CL Brener)); experiment: Trypanosoma cruzi tyrosyl tRNA synthetase (TcYRS) SOP; type: functional; settings: 30 µM
[11] = biological target: Chromo domain-containing protein 1 (Saccharomyces cerevisiae (strain ATCC 204508 / S288c) (Baker's yeast)) (UniProt P32657); experiment: ScCHD-1 Enzyme Inhibition Assay; type: functional; settings: 30 µM; note: in the data most compounds retested in dose-response had high values
Sequence of Chromo domain-containing protein 1 (Saccharomyces cerevisiae (strain ATCC 204508 / S288c) (Baker's yeast)) (P32657 whole entry, the tested form may be a part): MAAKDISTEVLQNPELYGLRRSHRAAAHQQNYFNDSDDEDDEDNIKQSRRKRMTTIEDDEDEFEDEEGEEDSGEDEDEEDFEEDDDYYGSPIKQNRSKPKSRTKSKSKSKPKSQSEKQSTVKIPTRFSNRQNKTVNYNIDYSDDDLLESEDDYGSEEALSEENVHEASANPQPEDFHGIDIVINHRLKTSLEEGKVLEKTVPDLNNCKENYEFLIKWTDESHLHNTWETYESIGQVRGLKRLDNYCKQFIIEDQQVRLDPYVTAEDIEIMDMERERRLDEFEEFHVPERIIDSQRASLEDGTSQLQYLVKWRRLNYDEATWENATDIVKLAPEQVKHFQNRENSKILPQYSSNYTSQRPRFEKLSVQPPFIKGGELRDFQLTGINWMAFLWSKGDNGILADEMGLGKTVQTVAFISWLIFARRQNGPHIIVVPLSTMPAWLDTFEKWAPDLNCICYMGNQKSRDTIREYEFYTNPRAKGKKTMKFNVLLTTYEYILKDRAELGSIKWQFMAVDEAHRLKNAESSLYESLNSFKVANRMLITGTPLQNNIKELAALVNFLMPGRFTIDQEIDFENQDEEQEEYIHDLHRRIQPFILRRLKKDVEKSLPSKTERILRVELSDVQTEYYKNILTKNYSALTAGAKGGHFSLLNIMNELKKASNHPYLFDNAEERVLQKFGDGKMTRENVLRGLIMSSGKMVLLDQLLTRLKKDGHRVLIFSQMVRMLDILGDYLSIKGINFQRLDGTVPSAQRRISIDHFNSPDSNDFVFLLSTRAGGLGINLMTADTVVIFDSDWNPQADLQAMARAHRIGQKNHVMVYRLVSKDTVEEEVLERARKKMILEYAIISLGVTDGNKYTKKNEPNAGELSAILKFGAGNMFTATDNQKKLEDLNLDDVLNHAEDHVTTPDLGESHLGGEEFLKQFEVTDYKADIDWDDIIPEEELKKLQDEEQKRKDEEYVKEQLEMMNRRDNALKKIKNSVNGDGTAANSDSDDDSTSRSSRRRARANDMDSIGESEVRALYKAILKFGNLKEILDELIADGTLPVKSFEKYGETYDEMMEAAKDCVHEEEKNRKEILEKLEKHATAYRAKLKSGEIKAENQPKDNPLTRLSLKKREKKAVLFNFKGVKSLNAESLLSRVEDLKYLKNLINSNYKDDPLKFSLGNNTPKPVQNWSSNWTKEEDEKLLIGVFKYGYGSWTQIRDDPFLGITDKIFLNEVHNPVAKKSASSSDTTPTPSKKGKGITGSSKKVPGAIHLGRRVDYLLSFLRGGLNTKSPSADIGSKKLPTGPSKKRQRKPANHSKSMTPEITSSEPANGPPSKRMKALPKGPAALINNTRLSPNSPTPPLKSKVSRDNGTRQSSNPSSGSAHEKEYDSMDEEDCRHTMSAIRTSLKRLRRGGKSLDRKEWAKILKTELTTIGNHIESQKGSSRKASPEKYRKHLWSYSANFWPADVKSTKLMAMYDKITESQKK

Sequence of Sialic acid-binding Ig-like lectin 9 (Homo sapiens) (Q9Y336 whole entry): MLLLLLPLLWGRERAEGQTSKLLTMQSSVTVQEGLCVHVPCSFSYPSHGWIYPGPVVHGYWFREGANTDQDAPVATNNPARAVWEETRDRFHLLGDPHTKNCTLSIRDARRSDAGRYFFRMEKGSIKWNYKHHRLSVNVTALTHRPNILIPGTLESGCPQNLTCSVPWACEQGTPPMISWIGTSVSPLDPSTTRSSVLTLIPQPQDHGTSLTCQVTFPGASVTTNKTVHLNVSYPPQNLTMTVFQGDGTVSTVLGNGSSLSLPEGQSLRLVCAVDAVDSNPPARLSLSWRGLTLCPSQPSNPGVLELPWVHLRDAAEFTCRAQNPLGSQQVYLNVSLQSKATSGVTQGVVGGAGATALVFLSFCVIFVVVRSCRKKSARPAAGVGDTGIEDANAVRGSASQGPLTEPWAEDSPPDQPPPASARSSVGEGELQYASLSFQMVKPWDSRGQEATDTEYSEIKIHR
Sequence of Protein translocase subunit SecA (Escherichia coli (strain K12)) (P10408 whole entry): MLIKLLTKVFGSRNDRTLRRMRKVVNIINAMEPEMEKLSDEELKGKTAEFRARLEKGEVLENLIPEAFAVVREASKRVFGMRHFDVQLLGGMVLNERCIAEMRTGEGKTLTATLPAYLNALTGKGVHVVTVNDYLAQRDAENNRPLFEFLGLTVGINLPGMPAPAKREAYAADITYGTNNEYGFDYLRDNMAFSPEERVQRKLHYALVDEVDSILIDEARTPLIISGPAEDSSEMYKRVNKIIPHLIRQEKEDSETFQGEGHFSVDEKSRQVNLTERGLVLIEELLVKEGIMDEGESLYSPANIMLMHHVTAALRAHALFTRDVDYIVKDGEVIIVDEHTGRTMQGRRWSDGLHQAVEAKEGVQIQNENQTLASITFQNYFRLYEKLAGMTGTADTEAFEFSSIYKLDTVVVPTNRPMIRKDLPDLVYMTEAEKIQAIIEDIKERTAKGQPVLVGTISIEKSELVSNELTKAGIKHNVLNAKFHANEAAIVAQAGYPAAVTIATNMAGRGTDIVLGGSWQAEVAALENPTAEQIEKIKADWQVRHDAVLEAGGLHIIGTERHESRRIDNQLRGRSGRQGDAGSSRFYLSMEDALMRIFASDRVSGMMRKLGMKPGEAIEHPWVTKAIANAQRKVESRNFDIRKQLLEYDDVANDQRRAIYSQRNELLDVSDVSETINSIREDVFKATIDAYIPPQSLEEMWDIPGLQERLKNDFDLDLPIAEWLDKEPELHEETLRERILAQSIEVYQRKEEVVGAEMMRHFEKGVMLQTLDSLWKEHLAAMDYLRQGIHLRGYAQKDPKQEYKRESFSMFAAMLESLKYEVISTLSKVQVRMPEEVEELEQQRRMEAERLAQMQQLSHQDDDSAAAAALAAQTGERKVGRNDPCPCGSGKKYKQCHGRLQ

Compound | Percent Effect [1] [%] | Percent Effect [2] [%] | Percent Effect [3] [%] | Percent Effect [4] [%] | Percent Effect [5] [%] | Percent Effect [6] [%] | Percent Effect [7] [%] | Percent Effect [8] [%] | Percent Effect [9] [%] | Percent Effect [10] [%] | Percent Effect [11] [%]
CCOc1ccc(C(=O)NS(=O)(=O)c2cncc(Br)c2)cc1OC | -4.35 | 13.5 | -8.62 | 34.9 | 10.6 | 3.81 | 0.517 | 2.53 | 3.7 | 9.76 | -13.3
Cc1ccccc1CC1(CO)CCCN(c2ncccc2C#N)C1 (stereo unspecified) | -2.63 | 0 | 3.1 | 0.621 | -5.21 | 1.43 | 17.1 | 27.8 | 3.7 | 7.32 | -1.78
Cc1cc(C(=O)N2C[C@@H]3COC[C@]3(COCc3cccnc3)C2)no1 | -2.45 | 33.8 | 4.4 | -2.26 | -3.45 | 3.23 | 7.31 | 4.17 | -2.12 | 8.97 | -5.95
CCOc1ccccc1C(CC(=O)Nc1nc(C)cs1)NC(C)=O (stereo unspecified) | -1.09 | 5.26 | -0.999 | 0.981 | -2.63 | 4.21 | 6.85 | 10.1 | 3.43 | 9.76 | -5.47
CCCn1c(C)c(CC(=O)NC)c2c1CC(C)(C)CC2=O | -4.47 | 2.6 | -16 | 0.225 | -1.08 | -6.9 | 2.66 | 2.97 | 5.38 | 8.64 | 2.86
COc1cccc(CN(C)C(=O)CCC(=O)c2ccc(Cl)cc2)c1OC | -3.29 | -5.48 | -3.03 | 3.31 | -0.992 | -7.58 | 6.59 | 17 | 1.04 | 8.64 | -4.85
CSCC(C)(O)CNC(=O)c1ccc(Br)cc1C (stereo unspecified) | 0.706 | 0 | 2.08 | -6.13 | -1.27 | -1.74 | 8.15 | -5.12 | 2.15 | 6.17 | 0.55
Cc1nc(N2CCN(C)CC2)ncc1C(=O)N1CC(C)(C)C(C)(O)C1 (stereo unspecified) | -0.364 | 2.7 | 6.69 | -5.09 | -9.09 | -8.19 | 13 | 11.1 | 0 | -16.1 | 103
Cc1ccc(CNC(C)c2ccc3[nH]c(=O)[nH]c3c2)s1 (stereo unspecified) | -3.59 | 13.5 | -7.56 | 14 | 5 | -5.61 | -0.721 | 14.9 | 2.46 | 11.1 | -6.23
O=C(NCCNc1ncccn1)N1CCN(Cc2cccnc2)CC1 | -10.3 | 13.5 | -7.65 | 22.9 | 10.5 | -16 | 6.13 | 2.94 | 7.39 | 23.5 | -14.1
CSCC(CCO)NC(=O)Nc1cc(Br)ccc1C (stereo unspecified) | 0.198 | 5.48 | 11.7 | 4.67 | 2.35 | 4.09 | 15.6 | -12 | 1.07 | 5 | 106
O=C(c1ccsc1)N1C[C@@H]2C[C@@H](c3nnc(C4CC4)o3)O[C@@H]2C1 | -1.51 | 7.79 | 6.12 | 6.45 | -4.63 | 5.81 | 3.31 | 15 | 1.06 | 3.85 | -4.38
Cc1cccc(CN(C)Cc2nc3c(cnn3C)c(=O)[nH]2)c1 | -3.57 | 21.1 | -0.412 | -12.2 | -5.51 | -5.04 | 3.3 | -2.73 | 8.37 | 23.5 | -7.57
CCc1ccc(S(=O)(=O)Nc2c(C)cccc2C(=O)O)s1 | -6.89 | 5.26 | -2.41 | 7.53 | 2.71 | -2.16 | 3.64 | -1.38 | 2.46 | 6.17 | 2.56
CCCc1nnsc1C(=O)NCC1CCN(c2ccccn2)CC1 | -0.329 | 11 | -5.48 | 2.44 | 4.5 | 11.8 | 21.3 | 25.2 | 5.38 | 20 | -6.53
CC(C)COCC(NC(=O)c1cccnc1)c1ccco1 (stereo unspecified) | -5.15 | 10.8 | -37.5 | 3.03 | 0.0943 | -4.01 | -0.54 | 16.3 | 9.36 | 11.1 | -5.14
